Test results reported in the supplement of paper PMC6411743.
± gives the standard deviation of the averaged measurements. The full data set covers some 5,400 targets. This sample favours those with the largest changes.

Compound: Nc1nc2c(ncn2[C@@H]2O[C@H](COP(=O)(O)OP(=O)(O)OP(=O)(O)O)[C@@H](O)[C@H]2O)c(=O)[nH]1 [guanosine triphosphate]
Experiment: NP40-soluble protein abundance relative to vehicle (solubility fold change) (ratio); higher = more soluble protein in presence of GTP
Procedure: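 Solubility proteome profiling in Jurkat crude lysate. Lysate was treated with Mg-GTP (0.1-10 mM) for 10 min at room temperature and 3 min at 37 °C, then solubilised with 0.8% NP40 and benzonase, followed by ultracentrifugation. Proteins were quantified by TMT10 LC-MS/MS; the value is the NP40-soluble abundance relative to the NP40-processed vehicle, from 3 independent experiments.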

Sequence of UniProt P61006 (P61006 whole entry): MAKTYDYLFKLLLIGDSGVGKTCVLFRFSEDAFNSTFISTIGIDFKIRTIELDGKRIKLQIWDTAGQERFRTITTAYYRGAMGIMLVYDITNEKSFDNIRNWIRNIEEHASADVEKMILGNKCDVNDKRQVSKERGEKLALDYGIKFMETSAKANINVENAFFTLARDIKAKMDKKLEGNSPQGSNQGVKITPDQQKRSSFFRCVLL
Sequence of UniProt Q53EL6 (Q53EL6 whole entry): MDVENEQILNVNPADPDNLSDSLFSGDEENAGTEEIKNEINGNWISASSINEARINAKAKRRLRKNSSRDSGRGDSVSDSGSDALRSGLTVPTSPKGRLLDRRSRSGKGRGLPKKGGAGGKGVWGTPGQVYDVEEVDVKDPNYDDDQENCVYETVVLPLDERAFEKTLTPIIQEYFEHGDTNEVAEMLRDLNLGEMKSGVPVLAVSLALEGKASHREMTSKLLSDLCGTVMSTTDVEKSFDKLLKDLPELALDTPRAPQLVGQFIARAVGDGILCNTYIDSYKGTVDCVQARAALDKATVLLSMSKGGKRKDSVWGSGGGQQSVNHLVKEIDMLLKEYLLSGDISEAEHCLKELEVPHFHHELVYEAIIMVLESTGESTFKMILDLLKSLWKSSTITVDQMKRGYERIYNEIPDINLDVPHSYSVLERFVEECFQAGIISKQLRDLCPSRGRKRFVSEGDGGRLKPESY
Sequence of UniProt Q86V88 (Q86V88 whole entry): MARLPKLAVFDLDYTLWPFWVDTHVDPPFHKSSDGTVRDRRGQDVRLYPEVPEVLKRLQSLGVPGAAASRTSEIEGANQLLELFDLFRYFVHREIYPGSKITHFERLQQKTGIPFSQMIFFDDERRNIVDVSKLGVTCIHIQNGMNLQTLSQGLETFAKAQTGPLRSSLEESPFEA

Q: With UniProt Q53EL6|Q53EL6-2 as the target, how does the NP40-soluble protein abundance (concentration: 0.1mM) read?
A: 0.992 ± 0.14

Q: What about the NP40-soluble protein abundance (concentration: 0.5mM) of the same target?
A: 1.08 ± 0.18

Q: What about the NP40-soluble protein abundance (concentration: 1mM) of the same target?
A: 1.12 ± 0.24

Q: What about the NP40-soluble protein abundance (concentration: 2mM) of the same target?
A: 1.23 ± 0.34

Q: What about the NP40-soluble protein abundance (concentration: 4mM) of the same target?
A: 1.45 ± 0.45

Q: And the NP40-soluble protein abundance (concentration: 6mM)?
A: 1.66 ± 0.47

Q: And the NP40-soluble protein abundance (concentration: 8mM)?
A: 1.81 ± 0.48

Q: What about the NP40-soluble protein abundance (concentration: 10mM) of the same target?
A: 2.16 ± 0.58

Q: With UniProt Q86V88|Q86V88-2 as the target, how does the NP40-soluble protein abundance (concentration: 0.1mM) read?
A: 0.975 ± 0.052

Q: What about the NP40-soluble protein abundance (concentration: 0.5mM) of the same target?
A: 0.901 ± 0.079

Q: And the NP40-soluble protein abundance (concentration: 1mM)?
A: 0.953 ± 0.11

Q: What about the NP40-soluble protein abundance (concentration: 2mM) of the same target?
A: 0.872 ± 0.064

Q: What about the NP40-soluble protein abundance (concentration: 4mM) of the same target?
A: 0.869 ± 0.048

Q: And the NP40-soluble protein abundance (concentration: 6mM)?
A: 0.839 ± 0.089

Q: And the NP40-soluble protein abundance (concentration: 8mM)?
A: 0.858 ± 0.058

Q: And the NP40-soluble protein abundance (concentration: 10mM)?
A: 0.88 ± 0.078

Q: For UniProt Q8WXA9-2, which NP40-soluble protein abundance (concentration: 0.1mM) is on record?
A: 1.02 ± 0.067

Q: What about the NP40-soluble protein abundance (concentration: 0.5mM) of the same target?
A: 1.11 ± 0.044

Q: And the NP40-soluble protein abundance (concentration: 1mM)?
A: 1.14 ± 0.077

Q: What about the NP40-soluble protein abundance (concentration: 2mM) of the same target?
A: 1.12 ± 0.082

Q: And the NP40-soluble protein abundance (concentration: 4mM)?
A: 1.15 ± 0.067

Q: And the NP40-soluble protein abundance (concentration: 6mM)?
A: 1.11 ± 0.07

Q: And the NP40-soluble protein abundance (concentration: 8mM)?
A: 1.18 ± 0.035

Q: And the NP40-soluble protein abundance (concentration: 10mM)?
A: 1.18 ± 0.1

Q: For UniProt Q13303-2, which NP40-soluble protein abundance (concentration: 0.1mM) is on record?
A: 1.05 ± 0.045

Q: What about the NP40-soluble protein abundance (concentration: 0.5mM) of the same target?
A: 1.06 ± 0.11

Q: And the NP40-soluble protein abundance (concentration: 1mM)?
A: 0.954 ± 0.086

Q: What about the NP40-soluble protein abundance (concentration: 2mM) of the same target?
A: 1 ± 0.14

Q: What about the NP40-soluble protein abundance (concentration: 4mM) of the same target?
A: 0.984 ± 0.11

Q: What about the NP40-soluble protein abundance (concentration: 6mM) of the same target?
A: 0.973 ± 0.14

Q: And the NP40-soluble protein abundance (concentration: 8mM)?
A: 0.898 ± 0.024

Q: And the NP40-soluble protein abundance (concentration: 10mM)?
A: 0.904 ± 0.043

Q: With RAB8A (UniProt P61006) as the target, how does the NP40-soluble protein abundance (concentration: 0.1mM) read?
A: 0.928 ± 0.03

Q: What about the NP40-soluble protein abundance (concentration: 0.5mM) of the same target?
A: 0.95 ± 0.039

Q: And the NP40-soluble protein abundance (concentration: 1mM)?
A: 0.903 ± 0.041

Q: What about the NP40-soluble protein abundance (concentration: 2mM) of the same target?
A: 0.849 ± 0.068

Q: And the NP40-soluble protein abundance (concentration: 4mM)?
A: 0.812 ± 0.064

Q: And the NP40-soluble protein abundance (concentration: 6mM)?
A: 0.858 ± 0.085

Q: And the NP40-soluble protein abundance (concentration: 8mM)?
A: 0.828 ± 0.046

Q: And the NP40-soluble protein abundance (concentration: 10mM)?
A: 0.81 ± 0.075
